Compound activity deposited in PubChem by Johns Hopkins Ion Channel Center.
KCNQ2 pot: potentiators of rat KCNQ2 potassium channel | Potassium voltage-gated channel subfamily KQT member 2 (Rattus norvegicus), O88943 | CHO-K1 KCNQ2, FluxOR thallium flux fluorescence; hits give high values | B-score at 10 µM | hit rate 0.54% among 310,000 | AID 2239, 2010;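 active = fluorescence ratio B-score at least 3 SD of library B-scores, with initial fluorescence B-score within 3 of them, cut at about 5.3 in these data; same plate scores as AID 2156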;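 note: B-score of peak minus minimum over baseline fluorescence ratio after K+ and Tl+ stimulus; positive B-score means potentiation of KCNQ2 with more thallium influx and brighter signal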
KCNQ2 block: rat KCNQ2 potassium channel inhibitors, primary screen, cell-based, CHO-K1, FluxOR thallium flux, B-score; Potassium voltage-gated channel subfamily KQT member 2 (Rattus norvegicus), O88943; hit rate 1.1% among 310,000; B-score at 10 µM; 20 min; hits give low values;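 active = fluorescence ratio B-score at most minus 3 library SDs, with starting brightness B-score within 2 library SDs, cut at about -5.5 in these data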
A number is an active result; i = inactive; nt = no result given. Only some compounds are listed: those with a hit (about 1.6% of all), similar ones and a draw of the others.

SMILES	KCNQ2 pot	KCNQ2 block
Cc1ccc2c(C)c(C(=O)N3CCC(O)(c4ccccc4)CC3)oc2c1C	i	-5.93
CCOC(=O)C1=C(N)Oc2ccc3ccccc3c2C1c1ccc(O)cc1 (stereo not drawn)	i	-6.53
COc1cc(-c2nc(C(=O)NCC3CCCO3)cc3c2[nH]c2ccccc23)cc(OC)c1OC (stereo not drawn)	i	-6.7
CCOc1ccccc1C(=O)Nn1c(C2CCC2)nc2ccccc2c1=O	i	-6.8
COc1ccc(/C(N)=N/OC(=O)Cc2cccs2)cc1	i	-7
O=C(CSc1nnc(-c2ccco2)n1Cc1ccco1)NCc1cccs1	i	i
CCOC(=O)CSC1=C(C#N)C(c2ccco2)C(C(=O)Nc2cccc(C(F)(F)F)c2)=C(C)N1 (stereo not drawn)	i	-7.22
Cc1ccccc1NC(=O)C1C2/C=C\CCCCC21 (stereo not drawn)	5.4	i
O=C(COc1ccccc1)NCCSCc1ccccc1Cl	nt	i
O=C(CC1Sc2ccccc2NC1=O)NCc1ccccc1 (stereo not drawn)	nt	i
COc1cc(/C=C2\SC(=Nc3ccccc3)N(CCc3c[nH]c4ccccc34)C2=O)ccc1OC(C)C(=O)O (stereo not drawn)	nt	i
COCCNC(=O)C(=O)NCC1OCCCN1S(=O)(=O)c1cccs1 (stereo not drawn)	i	i
CCOCCCn1c(C)nc2c[n+](CC(=O)c3ccc4ccccc4c3)cc(Br)c21	nt	i
CCCc1nnc(NC(=O)C2CCN(C(=O)c3ccco3)CC2)s1	nt	i
CC/C(=N\N=C1\SC(C)C(=O)N1Cc1ccco1)c1ccccc1 (stereo not drawn)	nt	i
O=C(COc1ccccc1)NCC(c1ccco1)N1CCN(c2ccccc2F)CC1 (stereo not drawn)	i	-7
O=S(=O)(c1ccc(N2CCC(c3ccc(Cl)cc3)=N2)cc1)N(CCO)CCO	i	i
O=C(OCC#CCSc1nnc(-c2cccc3ccccc23)o1)c1cccs1	i	-5.8
O=c1c(Cc2ccc(Cl)cc2Cl)c(O)ccn1CCCN1CCOCC1	i	i
CCN1C(=O)c2ccccc2Sc2ccc(C(=O)NCCCN(CC(C)C)CC(C)C)cc21	nt	i
CCN(CC)CCNC(=O)CCc1c(C)nc2c(c(C)nn2-c2ccc(C)c(C)c2)c1C	nt	i
COc1ccc(C2=NS(=O)(=O)N(C)C(C(=O)Nc3ccc4c(c3)OCO4)=C2)cc1OC	i	i
CCN1CCCC1CNC(=O)c1cc2cc(F)ccc2[nH]1 (stereo not drawn)	i	i
Cc1cccc(C)c1NC(=O)CSc1nnc(C2CCCCC2)o1	i	i
COC(=O)c1cn(CCOc2ccccc2)c2ccccc12	nt	i
SMILES	KCNQ2 pot	KCNQ2 block
CCc1noc(C)c1C(=O)N(CC)CC(=O)Nc1ccccc1C(F)(F)F	i	i
COc1ccc(C)cc1NC(=O)c1ccccc1NS(=O)(=O)c1ccc(Cl)s1	nt	i
O=C(Nc1cccc(Br)c1)c1ccc(OC2CSC2)cc1	i	i
O=S1(=O)CCOC[C@H](c2ccccc2)N1Cc1cccc(Cl)c1	nt	i
CC(=O)Cn1nnc2sc3c(c2c1=O)CCC(C(C)(C)C)C3 (stereo not drawn)	nt	i
Cc1[nH]n(-c2ccccc2)c(=O)c1C(=O)c1ccccc1	nt	i
CC(C)(C)c1ccc(S(=O)(=O)N2CCN(C(=O)C3CCC3)CC2)cc1	i	i
CC(C)(C)c1ccc(CSc2nnc(-c3ccccn3)n2Cc2ccco2)cc1	i	-5.6
CCOC(=O)c1ccc(CC(=O)c2ccc(O)cc2O)o1	nt	i
CCOC(=O)COc1nc(-c2ccco2)cc(-c2ccco2)c1C#N	nt	i
O=S(=O)(NC1c2cccc3cccc(c23)C1Sc1ncccn1)c1ccccc1 (stereo not drawn)	i	-6.41
COCCC(=O)N1CCCC(C(=O)c2ccc(C(F)(F)F)cc2)C1 (stereo not drawn)	6.8	i
Cc1c(C(=O)NCc2ccccc2)c(-c2ccccc2)nn1-c1ccccc1	i	-5.6
O=C(CS(=O)CC(=O)Nc1cccnc1)Nc1ccc(F)cc1 (stereo not drawn)	i	i
Cc1nn(C(C)(C)C)c(OC(=O)c2ccc(Br)o2)c1Sc1ccccc1	nt	i
CC(=O)N1CCN(c2cc(N3CCCC3)c(F)cc2[N+](=O)[O-])CC1	nt	i
CCCc1nc2c(sc3nc4c(cc32)COC(C)(C)C4)c(=O)n1CCN(CC)CC	i	i
COc1ccc(OCCNS(=O)(=O)c2ccc3oc4ccccc4c3c2)cc1	i	i
Cc1oc2c(c1C(=O)Nc1cccc(C(=O)O)c1)CCCC2	5.6	i
O=C(C1=C[C@@H](c2csc3ccccc23)C[C@@H](OCc2ccc(CO)cc2)O1)N1CCN(Cc2ccccc2)CC1	i	-6.2
COC(=O)c1ccc(C(=O)OC)c(NC(=O)COC(=O)C2CCC(C(C)(C)C)CC2)c1 (stereo not drawn)	i	-5.9
Cc1cc(C)c(Nc2ncnc(N)n2)c(C)c1	nt	i
COc1cccc(CNc2ccc3[nH]c(=O)[nH]c3c2)c1OCc1ccc(F)cc1	i	i
CC1=C(/C=C/C(C)=C/C=C/C(C)=C\C(=O)O)C(C)(C)CCC1	i	-7.7
COc1cccc(NC(=O)C2CCCCC2)c1	i	i
SMILES	KCNQ2 pot	KCNQ2 block
O=c1c2ccccc2nc(SCc2nnc(-c3ccccc3)o2)n1-c1ccc(F)cc1F	i	-6.4
Cc1cc(C)c2nc(Cl)c(Cl)nc2c1	nt	i
CCOc1ccc(CSC(=N)N)cc1	i	i
CCc1ccc(N/C(SCc2ccccc2C)=C(/C#N)C(=O)NCc2ccco2)cc1	i	-6.1
Oc1ccccc1OCc1nc2ccccc2s1	nt	i
COc1ccc(NC(=O)COc2cccc3c2CCN(C)C3=O)c(OC)c1	i	i
COC(=O)c1ccc(NC(=O)c2ccccc2-c2ccccc2C(=O)O)cc1	nt	i
COc1ccc(C(=O)C(c2ccccc2)N2CCOCC2)cc1 (stereo not drawn)	i	i
O=c1[nH]nnc2c1sc1nc(N3CCOCC3)c3c(c12)CCCC3	i	i
COCn1c(-c2cccc(Br)c2)nc2ccccc21	i	-5.9
COc1ccc(N(C(=O)c2snc(C(N)=O)c2N)C(C(=O)NC2CCCC2)c2cccs2)c(OC)c1 (stereo not drawn)	i	-8
CCn1c(SCC(=O)N2CCCC2)nnc1-c1ccco1	i	i
CC1(C)CC(=O)C2=C(C1)OC1=C(C(=O)CC(C)(C)C1)C2c1ccc(O)cc1O	nt	i
CC(CCc1ccccc1)NC(=O)C(Cc1ccccc1)NS(=O)(=O)c1cccs1 (stereo not drawn)	i	-5.74
COc1ccc(OC)c(CNn2c(-c3cccc(C)c3)nc3ccccc3c2=O)c1	i	-5.7
COc1cc(-c2nc3ccc(C)cn3c2NCc2ccccc2)ccc1SC1CCCCC1	nt	i
COC(=O)c1cc(-c2ccc(C)o2)nc2ccccc12	nt	i
CN(C)C(=O)CSc1nnc(Cc2ccccc2)n1Cc1ccco1	i	i
CCC(C)N1C(=O)CN(C2CCCCCC2)C(=O)C1c1ccccc1F (stereo not drawn)	i	i
COc1ccc(-c2nnc(Nc3nc4c(OC)cccc4s3)o2)c(OC)c1	i	i
CCc1ccc(NC(=O)c2ccc(NC3=NC4CS(=O)(=O)CC4S3)cc2)cc1 (stereo not drawn)	nt	i
Cc1cc(C)n(-c2nc3ccccc3c(=O)n2OCC(=O)Nc2c(C)cccc2C)n1	i	-6
O=C(NCc1ccc(F)cc1)C(=O)NCC1OCCCN1S(=O)(=O)c1cccs1 (stereo not drawn)	nt	i
CCOC(=O)C1CCCN(C(=O)c2cc(-c3ccc(C)cc3)nc3ccccc23)C1 (stereo not drawn)	i	-5.6
